Assay results from PubChem BioAssay AID504332 (National Center for Advancing Translational Sciences (NCATS), 2011).
Hit rate of the full screen: of about 350,000 compounds, about 31,000 (8.9%) were called active. Roughly 15% stayed inconclusive and do not appear here. This excerpt belongs to a sample that is enriched for actives. A number with no mark means an inactive call. Calls follow the shape of the dose curve; as a rule, active = well fitted inhibition curve with a large enough effect; inconclusive = small, poorly fitted or top-dose-only effect; inactive = no such curve, though single readings can be large or run the other way.

Target: Histone-lysine N-methyltransferase EHMT2 (Homo sapiens) (UniProt Q96KQ7)
Sequence (Q96KQ7 913-1193 limits assumed): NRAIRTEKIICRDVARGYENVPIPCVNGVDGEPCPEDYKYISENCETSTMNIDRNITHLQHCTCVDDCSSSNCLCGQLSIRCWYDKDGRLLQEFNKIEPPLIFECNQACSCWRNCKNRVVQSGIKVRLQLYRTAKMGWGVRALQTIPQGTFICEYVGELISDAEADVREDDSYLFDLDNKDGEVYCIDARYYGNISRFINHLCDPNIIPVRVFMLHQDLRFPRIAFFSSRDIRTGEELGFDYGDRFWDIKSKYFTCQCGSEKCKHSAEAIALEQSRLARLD
Experiment: qHTS Assay for Inhibitors of Histone Lysine Methyltransferase G9a; also: nearly all actives have a fitted effect of over 75% in size
Conditions: G9a H3K9 monomethylation, AlphaScreen, 2 h; series mostly up to 59 µM; activity, negative = inhibition: at the top concentration
Excerpt: Methylated lysines, on the N-terminal tails of histone proteins serve as epigenetic markers to recruit factors that can then modify local chromatin structure to lead to functional consequences. G9a and other members of the SUV39 family of the SET domain-containing superfamily of histone lysine methyltransferases (HMT) have been identified to specifically methylate Lys9 of histone H3 (H3K9). G9a catalyzes the mono- and di-methylation of H3K9 in mammalian euchromatic regions, where the resulting H3K9me2 is indicative of transcriptional repression. […] The inhibition of G9a will result in transcriptional activation and work synergistically with DNA methyltransferase and histone deacetylase inhibitors, to kill cancer cells. This qHTS assay for identification of G9a inhibitors is a chemiluminescence based AlphaScreen (PerkinElmer). Methylation of biotinylated-histone peptide is measured through specific antibody-based detection, in conjunction with streptavidin-coated donor and anti-IgG antibody-coated acceptor beads. The method is particularly well suited for detection of inhibitors acting by the desired histone peptide competitive mechanism and is applicable to testing other HMTs. Although AlphaScreen has significant advantages with its utility in a variety of epigenetic target assays, the primary screening data provided in this deposition should be used with caution due to the prevalence of screening artifacts. An AlphaScreen counterscreen is highly recommended to be run against any putative actives to eliminate non specific artifacts. Alternatively, one can use other AlphaScreen assays in PubChem to filter out promiscuous hits. Quinn et al. A chemiluminescence-based method for identification of histone lysine methyltransferase inhibitors. Mol Biosyst 6(5): 782-8. 2010. PMID: 20567762 [2] Baell,Holloway. New substructure filters for removal of pan assay interference compounds (PAINS) from screening libraries and for their exclusion in bioassays. J Med Chem. 53(7):2719-40. 2010. PMID: 20131845 NIH Molecular Libraries Probe Production Network [MLPCN] NIH Chemical Genomics Center [NCGC] Structural Genomics Consortium (SGC) NIH Grant: 5U54 MH084681-02
To each well of a 1,536w plate, 2ul of HMT enzyme (final 20nM) were added, using a nanoliter dispenser. The G9a- and GLP-inhibitor BIX-01294 (CID: 25150857) are used as an intraplate control, with a 16-point titration in duplicate. A Kalypsys pin-tool transferred 23nl of library compound solution in DMSO to each well. Following a 15 min incubation of enzyme with compounds at room temperature, 1ul mixture of b-H3K9 peptide substrate (final 500nM) and SAM cofactor (final 20uM) were added. Reactions were allowed to proceed at room temperature for 2 hours. Methylated b-H3K9 peptide product was detected with 0.5 ug/mL rabbit polyclonal anti-monomethyl histone H3K9 antibody (Abcam Inc., Cambridge, MA) and 20 ug/mL each streptavidin-coated donor and anti-rabbit IgG acceptor AlphaScreen beads. Antibody and beads were added in a 1ul dispense, for a final volume of 4ul, and plates were incubated, protected from the light, for 10 min at room temperature. Microplates were then read on an EnVision multilabel plate reader using the 1,536 plate HTS AlphaScreen aperture (excitation time 80 ms, measurement time 240 ms).
% is scaled to controls: 0 for no effect and ±100 for the full control effect; potency is read from the fitted curve at half-maximal effect.

SMILES	Potency	activity, negative = inhibition
O=C(CN1CCSc2ccccc21)N1CCN(c2ccccc2)CC1	–	-30.2% (inactive)
Cc1cc(NC(=O)COc2ccc([N+](=O)[O-])cc2)no1	–	-2.93% [at 12.7 µM]
Cc1cccc(NC(=O)Cc2ccc(Br)cc2)n1	–	12.1% [at 0.501 µM] (inactive)
Cc1ccc(-c2nc(Cn3c(=O)cc(-c4ccccc4)c4c(C)nn(C)c43)c(C)o2)cc1	–	9.13% (inactive)
COc1cccc(CNc2nc(C(F)(F)F)nc3ccccc23)c1	–	52.2% [at 102 µM] (inactive)
Cc1ccc(S(=O)(=O)NCCC(=O)NCc2ccc(Cl)cc2)cc1C	–	3.24% (inactive)
Cc1cc(C)nc(N/N=C/c2ccc([N+](=O)[O-])o2)n1	–	-49.2% [at 102 µM]
Cc1cc2c(cc3c(SCc4cccc(Cl)c4)nnc(C)n32)o1	7.08 µM (active)	–
COc1cc(/C=N/NC(=O)c2ccc(N3CCCC3=O)cc2)ccc1O	–	65.8% [at 102 µM]
O=C(CSc1nc2ccccc2c(=O)n1-c1ccc(F)cc1)NC1CC1	–	7.18% [at 0.501 µM] (inactive)
C[C@@H]1NC(=O)[C@@]2(C)[C@@H](c3ccccc3)[C@H]3COc4ccccc4[C@@H]3N2C1=O	–	-3.98% [at 0.501 µM] (inactive)
CC(=O)N1CCc2cc(Br)cc(S(=O)(=O)CCC(=O)NCCc3ccc(Cl)cc3)c21	–	9.87% (inactive)
N#CC1(NC(=O)COc2ccc3oc4ccccc4c3c2)CCCCC1	–	-2.61% (inactive)
CN=c1scc(-c2cc(OC)ccc2OC)n1/N=C/c1c(C)[nH]c2ccccc12	12.6 µM (active)	–
CCOc1ccc(CCNC(=O)COC(=O)C2CCN(c3ccc(C(F)(F)F)cn3)CC2)cc1OCC	–	4.55% [at 102 µM]
CCOc1ccc(NC(=O)CCc2c(C)nn(-c3ccc(N4CCCC4)nn3)c2C)cc1	–	4.29% (inactive)
O=C1COc2ccc(C(=O)CSc3ccc(Br)cc3)cc2N1	–	8.05% [at 12.7 µM] (inactive)
CCOC(=O)c1cc(Sc2ccccc2N)cc(C(=O)OCC)n1	–	45% [at 102 µM]
CCc1cc2c(-c3ccccc3)cc(=O)oc2c2c1OCN(Cc1ccc(C)cc1)C2	–	29.3% (inactive)
CCN(CC)S(=O)(=O)c1ccc(N2CCOCC2)c(NC(=O)c2ccc(=O)n(C)n2)c1	–	-4.25% [at 12.7 µM]
Cc1cccc(C(=O)OCC(=O)Nc2ccc(F)cc2)c1	–	-7.9% [at 102 µM] (inactive)
Cc1ccc2oc(=O)c3cnn(CC(=O)N4CCN(c5cccc(Cl)c5)CC4)c3c2c1	–	-0.798% (inactive)
O=C(Nc1ccc(N2CCOCC2)cc1)c1ccc(-c2ccccc2[N+](=O)[O-])o1	17.8 µM (active)	–
O=C(Nc1ccc(Cl)cn1)Nc1cccs1	56.2 µM (active)	–

SMILES	Potency	activity, negative = inhibition
O=C(CN1CCOCC1)Nc1cc(Cl)ccc1Cl	–	53.9% (inactive)
Cc1ccc(C)n1-c1nnc(N2CCC(C(=O)NCc3ccc(F)cc3)CC2)s1	–	4.77% (inactive)
COc1ccc(C(=O)NC(=S)NC2CCCCC2)cc1	39.8 µM (active)	–
O=C(NCc1ccccc1Cl)c1ccc2c(=O)n(CC3CCCO3)c(=S)[nH]c2c1 (stereo not drawn)	–	56.4% [at 102 µM] (inactive)
COc1ccc(CNC(=O)c2cc3c(=O)[nH]c4ccc(C)cc4c3s2)c(OC)c1	–	9.06% (inactive)
CCN(CC(=O)Nc1ccc(S(=O)(=O)N2CCCC2)cc1)CC(=O)Nc1cccc(OC)c1	31.6 µM (active)	–
COc1ccc2c(C)c(CCC(=O)NCc3ccc(OC)c(OC)c3)c(=O)oc2c1	–	18.4% (inactive)
O=C1C=C(c2ccnc3cc(Cl)ccc23)C[C@@H](c2ccc3c(c2)OCO3)C1	–	-18.7% [at 0.501 µM]
O=C(Nc1ccccc1N1CCCC1)c1ccc(F)c(S(=O)(=O)N2CCOCC2)c1	–	-5.62% [at 0.501 µM] (inactive)
CC[C@@]12C(=O)N(c3ccccc3)C(=O)N1[C@H](c1ccc(Br)cc1)[C@@H]1C(=O)N(C(C)(C)C)C(=O)[C@@H]12	–	53.8% [at 2.33 µM] (inactive)
COc1ccc(NC(=O)CN(C)C(=O)c2cc(-c3ccc(C)o3)nc3ccccc23)cc1	4.47 µM (active)	–
COc1ccc(N=Nc2ccc(O)c(P(=O)(c3ccccc3)c3ccccc3)c2)cc1	–	4.01% [at 102 µM]
Cc1ccc(NC(=O)CCNC(=O)c2ccc([N+](=O)[O-])cc2)cc1S(=O)(=O)N1CCOCC1	–	-13.1% [at 12.7 µM]
Cn1cc(CNC(=O)c2ccc(OC3CCN(Cc4ccccn4)CC3)cc2)cn1	–	0.355% [at 102 µM]
CCSc1ccccc1C(=O)Nc1ccc2c(c1)OCO2	3.98 µM (active)	–
CCOc1ccc(-c2n[nH]c3c2C(c2ccccc2OC)N(c2ccc(Br)cc2)C3=O)cc1 (stereo not drawn)	–	3.64% (inactive)
O=C(c1ccc(F)cc1)N1CCCC(C(=O)N2CCCCC2)C1 (stereo not drawn)	–	67.9% [at 102 µM] (inactive)
Cc1ccc2oc(C(=O)N3CCN(C)C[C@@H]3C(C)C)c(C)c2c1	–	45.1% [at 102 µM] (inactive)
Cc1cccc(OCC(=O)NCCCNC(=O)c2ccccn2)c1	–	15.8% [at 102 µM] (inactive)
N#CC(C(=O)c1ccc(S(=O)(=O)N2CCCCCC2)cc1)c1nc2ccccc2[nH]1 (stereo not drawn)	–	25.8% [at 102 µM] (inactive)
CCS(=O)(=O)c1cc([N+](=O)[O-])c(Sc2ccccc2N)s1	1.12 µM (active)	–
CCOC(=O)C1CCN(c2ncnc3c2c(-c2ccccc2)cn3-c2cccc(C)c2)CC1	–	-31.3% (inactive)
Cc1cc(/C=N/NC(N)=O)c(C)n1C1CCCCC1	50.1 µM (active)	–
CCc1nnc(NC(=O)C2CC(=O)N(c3ccc4c(c3)OCCO4)C2)s1 (stereo not drawn)	10 µM (active)	–
